# Assay outcomes (PubChem BioAssay)
# Most compounds without a hit are left out; they make up all but 2.2% or so of the library.
# p47phox inh: inhibitors of human p47phox binding. P14598. p47phox/p22phox peptide binding, fluorescence polarization, 2 h. inhibition, % at 24.7 µM. 0.53% of 220,000 active. AID 1274;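 active means inhibition above about 30%, limit read from the data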
# Target sequence (P14598 whole entry, looked up): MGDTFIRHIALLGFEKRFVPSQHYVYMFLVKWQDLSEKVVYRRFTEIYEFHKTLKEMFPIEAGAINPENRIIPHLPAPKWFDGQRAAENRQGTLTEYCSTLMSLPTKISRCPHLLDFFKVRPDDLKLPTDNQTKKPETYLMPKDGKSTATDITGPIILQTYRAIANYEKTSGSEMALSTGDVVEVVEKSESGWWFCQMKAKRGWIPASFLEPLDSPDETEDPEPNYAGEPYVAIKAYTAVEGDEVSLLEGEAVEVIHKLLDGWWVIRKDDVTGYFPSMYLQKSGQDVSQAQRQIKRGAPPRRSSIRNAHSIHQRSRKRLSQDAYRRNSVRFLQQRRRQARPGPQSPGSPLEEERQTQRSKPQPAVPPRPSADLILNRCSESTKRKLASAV
# Ins promoter up: MIN6 insulin promoter up-regulation. MIN6 insulin promoter-GFP reporter, high-content imaging; hits give high values. z-score at 5 µM. 0.3% of 190,000 active. AID 1625;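 active means z-score above 3 at 5 µM with at least 500 cells counted in the well; inconclusive means wells under 500 cells, flagged as cytotoxic or low count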
# Redox H2O2 prof: compounds producing H2O2 with reducing agent – biochemical, NIH compound library profiling, artefact control for MLSCN library redox annotation, primary screen; AID 878; 0.03% of 200,000 active; DTT-dependent redox cycling H2O2, phenol red/HRP absorbance; 100% = 100 µM peroxide control, 0% = buffer; activation, % at 10 µM;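 active means activation of at least 50% relative to the plate's high and low controls in the primary single-dose screen; inactive means activation below 50%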;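 further: compound incubated with DTT at 0.8 mM final as the reducing agent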
# Arbovirus anti: antivirals against arbovirus infection; 0.37% of 200,000 active; AID 1251; inhibition, % at 10 µM; arbovirus infection cell-based antiviral screen; in the data active means inhibition above about 30%
# Efa HMGR inh: blocks class II HMG-CoA reductase of Enterococcus faecalis; purified E. faecalis HMGR, NADPH absorbance 340 nm kinetic; inhibition, % at 10 µM; 0.41% of 190,000 active;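 active means inhibition above a set limit, the median over all tested compounds plus 3 SD, cut at about 9.5% in these data; inconclusive means no clear call, values can overlap the other calls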;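 further: enzyme runs in reverse so mevalonate oxidation gives rising NADPH absorbance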
# Autophagy HCS: modulators of autophagy. AID 463193. calls only at 10 µM (by protocol). MEF GFP-LC3 puncta imaging; test concentration mostly 10 µM. 0.98% of 190,000 active;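 active means percentage of spot-positive cells more than 3 SD above its plate mean, without a fluorescence outlier flag or 80% toxicity; inconclusive means no clear call, values can overlap the other calls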
# Numbers stand for hits; n = inactive; u = inconclusive; x = no result shown; + = active, no number.
SMILES,p47phox inh,Ins promoter up,Redox H2O2 prof,Arbovirus anti,Efa HMGR inh,Autophagy HCS
CC(=O)NC(C)C(=O)OCC(=O)c1ccc(-c2ccccc2)cc1 (centres undefined),n,n,n,n,n,+
O=C(c1ccc2c(c1)OCO2)C1CCCN(Cc2ccc3nsnc3c2)C1 (centres undefined),n,n,n,n,11,n
CCOc1ccc(-c2nc3ccccc3c(=O)o2)cc1,n,n,n,n,12,n
COc1ccc(OC)c2c1sc(=NC(=O)c1cccc(N3C(=O)CCC3=O)c1)n2C,n,n,n,n,n,+
O=C(N/N=C1\CCc2ccccc21)c1ccc(O)cc1,n,n,n,n,12,n
Cc1ccc(CNCC(=O)Nc2ccc(N3CCOCC3)cc2)cc1,n,n,x,x,x,x
COc1ccc(-c2c3c(cc(C)[n+]2[O-])oc2ccc(OC)cc23)cc1,n,n,n,40,n,n
CC(CC(=O)NC(C)c1ccc2c(c1)OCCO2)c1ccccc1 (centres undefined),n,x,n,n,n,n
CCNc1ccc(C(=O)NN=C2CCCC2)cc1[N+](=O)[O-],n,n,n,n,n,n
CCOc1ccc2c(c1)C(c1ccc(C)o1)=NNC(c1ccncc1)=N2,n,n,n,n,n,+
Cc1cccc(S(=O)(=O)NCCC(=O)OCC(=O)Nc2ccc(C#N)cc2)c1,n,n,n,n,n,n
N#Cc1ccsc1NC(=O)CN1CCN(c2ccccn2)CC1,n,n,n,n,n,n
Cc1cc(C)c(Nc2cc(S(=O)(=O)O)c(N)c3c2C(=O)c2ccccc2C3=O)c(C)c1,59,n,n,n,n,n
O=C(Nc1ccc(F)cc1)Nc1ccc([N+](=O)[O-])cn1,n,n,n,n,n,+
Nc1c(C(=O)Nc2ccccc2)sc2nc(-c3cccnc3)ccc12,n,n,x,x,x,x
Cc1cc(C)c(O)c(C2(O)C(=O)c3ccccc3C2=O)c1,n,n,x,x,x,x
CCOc1ccc2[nH]c3c(N4CCN(c5ccccn5)CC4)ncnc3c2c1,n,x,n,n,n,+
CC1=Nc2ccccc2/C1=C\c1nc(-c2ccccc2)oc1O,n,n,n,n,n,n
CCCNC(=O)c1csc2c1CCCCC2,n,n,n,n,n,n
O=C1c2ccncc2C(=O)N1CNc1ccc(Cl)cc1,n,n,n,n,n,n
Cc1ccc(NC(=O)NNC(=O)C2CCN(Cc3ccc(F)cc3Cl)CC2)cc1,n,x,n,n,n,n
Cc1ccc(S(=O)(=O)Nc2ccc(=O)n(Cc3ccc(Cl)c(Cl)c3)c2)cc1,n,3.3,n,n,n,n
O=C(CSc1ncn[nH]1)Nc1nc(-c2ccccc2)ns1,n,n,n,41,n,n
COC(=O)c1c(/N=C/N(C)C)sc2c1CCN(c1ncc(C(F)(F)F)cc1Cl)C2,n,n,n,n,n,n
CCOc1cc(C2c3c(oc4cc(C)c(Cl)cc4c3=O)C(=O)N2Cc2ccco2)ccc1O (centres undefined),n,n,n,n,n,+
SMILES,p47phox inh,Ins promoter up,Redox H2O2 prof,Arbovirus anti,Efa HMGR inh,Autophagy HCS
Cc1ccc(C)c(NC(=O)Cn2nnc(-c3ccc(N4CCOCC4)cc3)n2)c1,n,n,n,n,n,+
COc1ccc(NC(=O)Nc2ccc(Cc3ccncc3)cc2)c(OC)c1,n,x,n,n,n,n
Clc1ccccc1/C=N/NC1=Nc2cccc3cccc1c23,n,n,n,n,n,+
O=C(Nc1cccnc1)c1ccc(COc2cc(Cl)ccc2Cl)o1,n,n,n,n,n,n
O=C(Nc1ccc(N2CCOCC2)c(Cl)c1)c1ccc(F)cc1,n,n,n,n,n,n
Cc1ccc(NC(=O)c2c(O)c3ccccc3n(C)c2=O)nc1,n,n,n,33,n,n
COCCNC(=O)/C(C#N)=c1\s/c(=C\c2ccccc2OC(F)F)c(=O)n1Cc1ccccc1,x,n,n,n,n,+
CCCCNC(=O)/C(C#N)=c1\s/c(=C\c2ccccc2OC(F)F)c(=O)n1CCCOC,n,4.5,n,n,n,+
CCN(Cc1ccccc1)c1ccc(/C=N/NC(=S)NC(C)C)cc1,n,n,n,n,n,n
CCN1C/C(=C/c2ccc(OC)c(O)c2)C(=O)/C(=C/c2ccc(OC)c(O)c2)C1,n,u,n,n,n,+
CCOC(=O)c1ccc(N2C(=O)CC(Nc3ccc(O)cc3)C2=O)cc1 (centres undefined),35,n,x,x,x,x
CC(=O)C1=C(C)NC(SCC(=O)c2ccc(Cl)cc2)=C(C#N)C1c1ccco1 (centres undefined),n,n,n,n,n,+
Cc1ccc(NC(=O)c2cc(C(=O)c3cc(Cl)ccc3O)cn(-c3ccc(C)cc3)c2=O)cc1,n,n,n,n,n,n
O=C(NCC(c1ccco1)N1CCCC1)c1ccccc1F (centres undefined),n,n,n,n,n,n
COc1ccc(C/C(N)=N/OC(=O)Cc2ccccc2)cc1OC,115,n,n,n,n,n
COc1ccc(-c2cc(C(F)(F)F)n3nc(C(=O)NCc4ccco4)cc3n2)cc1,n,n,n,n,n,+
CCCCC(=NCCc1c(C)[nH]c2ccc(OC)cc12)C1=C(O)CC(c2ccccc2)CC1=O (centres undefined),n,n,n,n,n,n
Cc1ccc(-n2ncc(C(=O)Nc3cc(Cl)cc(Cl)c3)c2C2CCNCC2)cc1C,n,u,n,n,n,+
O=C(Nc1nc(-c2ccccc2)cs1)c1ccc(=O)[nH]c1,n,n,n,38,n,n
CCCN1C(=O)/C(=C/C=C2\N(CC)c3ccccc3C2(C)C)SC1=S,n,x,n,n,n,+
OCCC1CN(Cc2nc3ccccc3s2)CCN1CCc1ccccc1 (centres undefined),n,n,n,n,n,n
CSc1nc2ccccc2c(=O)n1C1CCOC(C)(C)C1 (centres undefined),n,n,n,n,n,n
COc1ccc(-c2c(C#N)c(N)nc3sc(C(=O)c4ccc(C)cc4)c(N)c23)cc1,n,n,n,n,n,+
CC(C)c1ccccc1NC(=O)COC(=O)Cc1ccsc1,n,n,n,n,n,n
Cc1nnc(NC(=O)CSc2nnc(Cc3cccn3C)n2CCc2ccccc2)s1,n,n,n,n,n,n
SMILES,p47phox inh,Ins promoter up,Redox H2O2 prof,Arbovirus anti,Efa HMGR inh,Autophagy HCS
CC(C(=O)O)n1cc(Cl)cn1 (centres undefined),n,n,n,n,n,n
COc1c(F)c(F)c(C(=O)Nc2c(C)cc(Br)cc2C)c(F)c1F,n,n,n,n,n,n
Cc1csc(NC(=O)c2c(O)c3c(n(CC(C)C)c2=O)CCCC3)n1,n,n,n,55,n,n
CCCCN(CC)CCCNC(=S)Nc1ccc2nc(N3CCN(CC)CC3)cc(C)c2c1,n,n,n,n,n,+
Cc1nn(-c2ccccn2)c2c1C(=O)CC(C)(C)C2Br (centres undefined),n,n,x,x,x,x
COc1ccc(NC(=O)c2sc3nc(-c4cccnc4)ccc3c2N)cc1,n,6,x,x,x,x
CCOC(=O)Cc1csc(NC(=O)Nc2cccc(OC)c2)n1,n,n,x,x,x,x
N=C1c2ccccc2CN1NC(=O)CC12CC3CC(CC(C3)C1)C2,n,n,n,n,n,n
CN(C)CCNC(=O)/C(=C/c1ccc(-c2ccc(Cl)cc2Cl)o1)NC(=O)c1ccccc1,32,n,n,n,n,n
CCCN(CCC)CCCNC(=S)Nc1ccc2nc(N3CCCC3)cc(C)c2c1,n,n,n,n,n,n
COc1cc(/C=C2\SC(=O)N(c3ccc(Cl)cc3)C2=O)cc([N+](=O)[O-])c1O,n,n,n,57,n,n
